Records with an inconclusive call do not appear. A number with no mark means an inactive call. Active and inactive are the calls of the source. The call rests on the fitted dose curve.

The source of these data is PubChem BioAssay (Tox21).
On the % scale 0 is the no-effect control and ±100 the full control effect; potency means the concentration at half of the fitted maximal effect.

The target in this assay is 5-hydroxytryptamine receptor 2A (Homo sapiens) (UniProt P28223). Nature of the assay: 5-hydroxytryptamine receptor 2A (HTR2A) small molecule agonists, cell-based qHTS assay (AID 1963587). Further: nearly all actives have a fitted effect of over 30% in size. To be noted: HTR2A-CHO cells, calcium flux fluorescence, agonist mode; series mostly up to 76.8 µM; activation: at the top concentration. The source says: National Center for Advancing Translational Sciences [NCATS]
5-hydroxytryptamine receptor 2A (Homo sapiens), sequence (P28223 whole entry, looked up): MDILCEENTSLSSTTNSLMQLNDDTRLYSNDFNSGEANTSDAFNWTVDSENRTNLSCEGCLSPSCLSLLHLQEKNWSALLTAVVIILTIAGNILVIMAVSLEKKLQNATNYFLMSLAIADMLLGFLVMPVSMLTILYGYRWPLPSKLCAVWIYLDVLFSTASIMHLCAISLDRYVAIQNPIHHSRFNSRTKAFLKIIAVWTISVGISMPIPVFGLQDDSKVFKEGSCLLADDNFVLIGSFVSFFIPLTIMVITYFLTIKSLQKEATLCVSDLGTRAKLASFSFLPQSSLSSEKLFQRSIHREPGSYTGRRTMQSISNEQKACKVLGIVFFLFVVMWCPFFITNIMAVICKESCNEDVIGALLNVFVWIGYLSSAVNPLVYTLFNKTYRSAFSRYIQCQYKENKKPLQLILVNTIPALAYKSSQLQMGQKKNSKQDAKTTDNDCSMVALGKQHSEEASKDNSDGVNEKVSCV
Division of Preclinical Innovation [DPI]
U.S. Environmental Protection Agency [EPA]
National Institutes of Environmental Health Sciences [NIEHS]
National Toxicology Program [NTP]
U.S. Food and Drug Administration [FDA]
The HTR2A receptor is a subtype of the 5-HT2 receptor that belongs to the serotonin receptor family and is a G protein-coupled receptor (GPCR). The HTR2A-CHO cell line stably expressing human 5-hydroxytryptamine receptor 2A (HTR2A) can be used for screening agonists of interactions between 5-HT2 and its ligands. The HTR2A-CHO calcium flux assay is a homogeneous fluorescence-based assay for detecting the intracellular calcium level using FDSS kinetic plate reader system.
HTR2A-CHO cells were dispensed at 2000 cells/3uL/well in 1536-well black-clear bottom plates using a Multidrop Dispenser. After the assay plates were incubated at a 37 C/5% CO2 incubator for 18 h, 3 uL of Dye Loading Buffer was transferred to the assay plate by a Flying Reagent Dispenser. The assay plates were incubated at 37 C for 1h. For agonist mode, 23 nL of compounds dissolved in DMSO, positive controls or DMSO only was transferred to the assay plate by a pin tool. The fluorescence intensity in the plates was measured using FDSS 7000EX kinetic plate reader for 2 min at 1 sec intervals.
With `CCCCCCCCCCCCCCCC(=O)OCC`, the “activation” value is -1.78%.

Consider `CC(=O)[O][Al]`, for which the “activation” value was -0.362%.

As for `O=S(=O)(O)c1cc(O)ccc1O`, the “activation” value was 1.74%.

`O=C1NC(=O)C2CC=CCC12` (stereo not given): the “activation” value was -0.112%.

Turning to `CCN(Cc1ccccc1)c1ccccc1`, the “activation” value was -0.65%.

As to `O=S(=O)(O)c1ccc(Nc2nc(Nc3ccc(/C=C/c4ccc(Nc5nc(Nc6ccc(S(=O)(=O)O)cc6)nc(N(CCO)CCO)n5)cc4S(=O)(=O)O)c(S(=O)(=O)O)c3)nc(N(CCO)CCO)n2)cc1`, the “activation” value was -0.442% [at 35.6 µM].

`COc1cc(C(=O)OCCCN2CCCN(CCCOC(=O)c3cc(OC)c(OC)c(OC)c3)CC2)cc(OC)c1OC`: the “activation” value was 2.65% [at 35.6 µM].

As to `COc1cc(/C=C/c2ccccc2)oc(=O)c1`, the “activation” value was -0.778%.

`CC(C)CC(C)(C)C`: the “activation” value was 0.746%.

Take `CCCCN(CCCC)CC(O)c1cc(Cl)cc2c1-c1ccc(Cl)cc1/C2=C/c1ccc(Cl)cc1` (stereo not given): the “activation” value was 10.5% [at 35.6 µM].

Consider `C=C(C)C(=O)OCCOC1CC2CC1C1C=CCC21` (stereo not given), for which the “activation” value is 10.1%.

For the compound `CCCC(=O)OC`, the “activation” value is -0.284%.

For the compound `CC(C)(C)c1ccc(N)cc1`, the “activation” value was -4.41%.

As for `CCOc1ccc(NC(C)=O)cc1N`, the “activation” value is -0.255%.

Take `Clc1cccc(C(c2ccc3nc[nH]c3c2)n2ccnc2)c1` (stereo not given): the “activation” value was -1.83% [at 35.6 µM].

Turning to `O=C=NC1CCC(CC2CCC(N=C=O)CC2)CC1` (stereo not given), the Potency was 1.95 µM (active).

`Oc1c(Cl)cc(Cl)c2cccnc12`: the “activation” value is 11.3% [at 35.6 µM].

As for `CC(=O)Oc1cccc2c1C(=O)c1c(OC(C)=O)cc(C(=O)O)cc1C2=O`, the “activation” value is -3.28% [at 35.6 µM].

On to `O=C(Nc1cccc(Cl)c1)OCC#CCCl`, for which the “activation” value is -0.706%.

Turning to `C=O`, the “activation” value is -0.724%.

Consider `CCCCC/C(=C\c1ccccc1)CO`, for which the Potency was 54.3 µM (active).

Regarding `Nc1ccc2cc(S(=O)(=O)O)cc(O)c2c1N=Nc1ccccc1C(F)(F)F`, the “activation” value is -1.58%.

For the compound `OC[C@H]1O[C@@H](n2cnc3c(=S)nc[nH]c32)[C@H](O)[C@@H]1O`, the “activation” value is 2.11% [at 35.6 µM].

`CNc1ccc([N+](=O)[O-])cc1`: the “activation” value was -0.588%.

Turning to `Nc1nc(Cl)cc(Cl)n1`, the “activation” value was -1.85%.

Turning to `Cc1cc(NC(=O)C(=O)O)cc(C)c1Oc1ccc(O)c2c1CCC2`, the “activation” value was 12.3%.

With `CC(C)OC(=O)c1ccccc1C(=O)OC(C)C`, the “activation” value is 0.806%.

Regarding `CN(C)CCN(Cc1ccccc1)c1ccccn1`, the “activation” value is -7.37% [at 35.6 µM].

As to `CC(=O)Nc1ccc(OC(=O)c2ccccc2OC(C)=O)cc1`, the “activation” value is -0.928% [at 35.6 µM].

Consider `CCO[C@H](Cc1ccc(OCCc2ccc(OS(C)(=O)=O)cc2)cc1)C(=O)O`, for which the “activation” value is -3.92% [at 35.6 µM].

Turning to `CC1(C)CC(O)CC(C)(C)N1[O]`, the “activation” value was 0.074%.

Consider `Cc1cc2nc3ccc(=[N+](C)C)cc-3sc2cc1N`, for which the “activation” value is 1.76% [at 35.6 µM].

Consider `CC(C)NCC(O)COc1ccc(CCOCC2CC2)cc1` (stereo not given), for which the “activation” value was -2.01% [at 35.6 µM].

For the compound `COc1ccccc1N1CCN(CC(O)COc2cccc3ccccc23)CC1` (stereo not given), the “activation” value is 17.7% [at 35.6 µM].

Regarding `COc1cccc2sc(N)nc12`, the “activation” value is -0.204%.

Turning to `Cc1c(Cl)cccc1Cl`, the “activation” value was -3.5%.

For `C=CCOCC(O)CS(=O)(=O)O` (stereo not given), the “activation” value was -0.0351%.

Regarding `O=C1OC(=O)c2cc(-c3ccc4c(c3)C(=O)OC4=O)ccc21`, the “activation” value is -4.16%.

For `CN1C(C)(C)CC(O)CC1(C)C`, the “activation” value was 0.0615%.

With `O=[N+]([O-])c1cccc(Cl)c1Cl`, the “activation” value was -0.26%.
